Measurements taken from PubChem BioAssay (NCATS).
Several values for one entry are separate records, joined by “and”; a condition that tells them apart may be missing. Equal entries are not always repeated. Inconclusive results are not listed. Activity calls are given as the source filed them. Unless noted, calls follow the shape of the dose curve; as a rule, active = well fitted curve in the direction sought with a large enough effect; inconclusive = small, poorly fitted or top-dose-only effect, or another doubt; inactive = no such curve, though single readings can be large; an effect the other way counts as inactive or inconclusive.

Experiments:
CAOV3 = test: Primary qHTS to identify gynecologic anti-cancer compounds using libraries of approved drugs and bioactive compounds (AID 1345084); conditions: Gynecologic cancer cell panel viability, ATPlite luminescence, 48 h; series mostly up to 57.5 µM; also: % is scaled to controls: 0 for no effect and ±100 for the full control effect; nearly all actives have a fitted effect of over 55% in size
Procedure, shortened: (§1)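 Luminescence from the ATPlite ATP-monitoring reagent indicates viable cell number; lower signal means cytotoxicity. Cells received compound 16 h after seeding and were exposed for 48 h across five concentrations.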

CASKI = test: as above; conditions: Gynecologic cancer cell panel viability, ATPlite luminescence, 48 h; series mostly up to 57.5 µM
Procedure, shortened: as §1

Es-2 = test: as above; conditions: Gynecologic cancer cell panel viability, ATPlite luminescence, 48 h; series mostly up to 57.5 µM
Procedure, shortened: as §1

HeLa = test: as above; conditions: Gynecologic cancer cell panel viability, ATPlite luminescence, 48 h; series mostly up to 57.5 µM
Procedure, shortened: as §1

Hek293T = test: as above; conditions: Gynecologic cancer cell panel viability, ATPlite luminescence, 48 h, control line for the selectivity index; series mostly up to 57.5 µM
Procedure, shortened: as §1

JEG-3 = test: as above; conditions: Gynecologic cancer cell panel viability, ATPlite luminescence, 48 h; series mostly up to 57.5 µM
Procedure, shortened: as §1

OV90 = test: as above; conditions: Gynecologic cancer cell panel viability, ATPlite luminescence, 48 h; series mostly up to 57.5 µM
Procedure, shortened: as §1

PA-1 = test: as above; conditions: Gynecologic cancer cell panel viability, ATPlite luminescence, 48 h; series mostly up to 57.5 µM
Procedure, shortened: as §1

SKOV3 = test: as above; conditions: Gynecologic cancer cell panel viability, ATPlite luminescence, 48 h; series mostly up to 57.5 µM
Procedure, shortened: as §1

Tov-21-G = test: as above; conditions: Gynecologic cancer cell panel viability, ATPlite luminescence, 48 h; series mostly up to 57.5 µM
Procedure, shortened: as §1

Tov112D = test: as above; conditions: Gynecologic cancer cell panel viability, ATPlite luminescence, 48 h; series mostly up to 57.5 µM
Procedure, shortened: as §1

[1] = Drug repurposing screens with cells derived from glioblastoma tumor samples (AID 1345199); conditions: GBM patient neurospheres viability, ATP luminescence, 48 h; also: nearly all actives have a fitted effect of over 40% in size; also: potency is read from the fitted curve at half-maximal effect; as to activity, negative = cell killing: % is scaled to controls: 0 for no effect and ±100 for the full control effect
Procedure, shortened: (§2)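 Four patient lines of CD133+ GBM neurospheres were screened at several concentrations; hits were retested in those lines plus three slower-growing GBM lines, using 48-hour treatment and ATP-based viability.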

astro = test: as above; conditions: viability, ATP luminescence, 48 h; series mostly up to 45.9 µM
Procedure, shortened: as §2

[2] = target: Nuclear receptor subfamily 1 group I member 2 (Rattus norvegicus) (UniProt Q9R1A7); test: qHTS assay for small molecule activators of the rat pregnane X receptor (rPXR) signaling pathway (AID 651751; call rule not given here; also: 0% is about no effect); conditions: rPXR reporter cells, luciferase (One-Glo), 24 h
[3] = qHTS assay for small molecule activators of the human pregnane X receptor (PXR) signaling pathway (AID 720659; call rule not given here; also: 0% is about no effect)
[4] = at 45.9 µM (top of the series), tumour line B
[5] = at 45.9 µM (top of the series), tumour line D
[6] = at 46 µM (top of the series), tumour line A
[7] = at 21.2 µM (top of the series), tumour line B
[8] = at 21.2 µM (top of the series), tumour line D
[9] = at 21.3 µM (top of the series), tumour line A

Nuclear receptor subfamily 1 group I member 2 (Rattus norvegicus), sequence (Q9R1A7 whole entry, looked up): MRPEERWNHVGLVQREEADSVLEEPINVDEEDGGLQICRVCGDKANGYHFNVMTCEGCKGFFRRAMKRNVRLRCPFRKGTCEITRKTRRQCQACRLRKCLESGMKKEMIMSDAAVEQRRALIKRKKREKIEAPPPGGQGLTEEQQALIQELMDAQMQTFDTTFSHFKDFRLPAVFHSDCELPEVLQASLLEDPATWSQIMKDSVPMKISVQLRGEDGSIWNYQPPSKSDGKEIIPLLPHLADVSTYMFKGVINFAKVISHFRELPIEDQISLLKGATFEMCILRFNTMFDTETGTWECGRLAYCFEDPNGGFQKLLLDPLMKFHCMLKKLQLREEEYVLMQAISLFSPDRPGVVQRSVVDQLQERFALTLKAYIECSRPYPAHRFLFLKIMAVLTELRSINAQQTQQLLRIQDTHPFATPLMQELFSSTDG

NCC(CC(=O)O)c1ccc(Cl)cc1 (stereo not given)
inactive: activity change, negative = cytotoxicity (CAOV3) 8.76% [at 0.462 µM] | activity change, negative = cytotoxicity (CASKI) 17.3% [at 0.462 µM] | activity change, negative = cytotoxicity (Es-2) 4.42% [at 0.462 µM] | activity change, negative = cytotoxicity (HeLa) 8.44% [at 0.462 µM] | activity change, negative = cytotoxicity (Hek293T) -3.58% [at 0.462 µM] | activity change, negative = cytotoxicity (JEG-3) -6.96% [at 0.462 µM] | activity change, negative = cytotoxicity (OV90) 19.2% [at 0.462 µM] | activity change, negative = cytotoxicity (PA-1) 5.78% [at 0.462 µM] | activity change, negative = cytotoxicity (SKOV3) 1.02% [at 0.462 µM] | activity change, negative = cytotoxicity (Tov-21-G) 5.93% [at 0.462 µM] | activity change, negative = cytotoxicity (Tov112D) -1.06% [at 0.462 µM] | activity, negative = cell killing [1, 4] -0.559% | activity, negative = cell killing [1, 5] -15.2% | activity, negative = cell killing [1, 6] -26.1%

O=P1(NCCCl)OCCCN1CCCl (stereo not given)
inactive: Potency (CAOV3) | Potency (CASKI) | Potency (Es-2) | Potency (HeLa) | Potency (Hek293T) | Potency (JEG-3) | Potency (OV90) | Potency (PA-1) | Potency (SKOV3) | Potency (Tov-21-G) | Potency (Tov112D) | activity, negative = cell killing [1, 7] -10.6% | activity, negative = cell killing [1, 8] -4.8% | activity, negative = cell killing [1, 9] -27.9%

NP(N)(=O)NC(=O)c1ccc(F)cc1
inactive: Potency (CAOV3) | Potency (CASKI) | Potency (Es-2) | Potency (HeLa) | Potency (Hek293T) | Potency (JEG-3) | Potency (OV90) | Potency (PA-1) | Potency (SKOV3) | Potency (Tov-21-G) | Potency (Tov112D) | activity, negative = cell killing [1, 4] -10% | activity, negative = cell killing [1, 5] -14.8% | activity, negative = cell killing [1, 6] -25.8% | Potency (astro)

NCC1(CC(=O)O)CCCCC1
inactive: Potency (CAOV3) | Potency (CASKI) | Potency (Es-2) | Potency (HeLa) | Potency (Hek293T) | Potency (JEG-3) | Potency (OV90) | Potency (PA-1) | Potency (SKOV3) | Potency (Tov-21-G) | Potency (Tov112D) | activity, negative = cell killing [1, 7] -18.9% | activity, negative = cell killing [1, 8] -10.4% | activity, negative = cell killing [1, 9] -25.7%

O=C(O)c1ccc2[nH]cc(CCCCN3CC=C(c4ccccc4)CC3)c2c1
inactive: Potency (CAOV3) | Potency (CASKI) | Potency (Es-2) | Potency (HeLa) | Potency (Hek293T) | Potency (JEG-3) | Potency (OV90) | Potency (PA-1) | Potency (SKOV3) | Potency (Tov-21-G) | Potency (Tov112D) | activity, negative = cell killing [1, 4] -0.385% | activity, negative = cell killing [1, 5] -15.3%

COc1ccccc1N1CCNCC1
inactive: Potency (CAOV3) | Potency (CASKI) | Potency (Es-2) | Potency (HeLa) | Potency (Hek293T) | Potency (JEG-3) | Potency (OV90) | Potency (PA-1) | Potency (SKOV3) | Potency (Tov-21-G) | Potency (Tov112D) | activity, negative = cell killing [1, 4] -16.5% | activity, negative = cell killing [1, 5] -3.17% | activity, negative = cell killing [1, 6] -37.1%

CNCC(O)c1ccc(O)cc1 (stereo not given)
inactive: Potency (CAOV3) | Potency (CASKI) | Potency (Es-2) | Potency (HeLa) | Potency (Hek293T) | Potency (JEG-3) | Potency (OV90) | Potency (PA-1) | Potency (SKOV3) | Potency (Tov-21-G) | Potency (Tov112D) | activity, negative = cell killing [1, 7] 9.4% | activity, negative = cell killing [1, 8] 0.215% | activity, negative = cell killing [1, 9] -26.2% | Potency (astro) | max response [2] -0.194% | outcome [3]

CC(=O)[C@H]1CC[C@H]2[C@@H]3CC[C@H]4C[C@H](O)CC[C@]4(C)[C@H]3C(=O)C[C@]12C
inactive: Potency (CAOV3) | Potency (CASKI) | Potency (Es-2) | Potency (HeLa) | Potency (Hek293T) | Potency (JEG-3) | Potency (OV90) | Potency (PA-1) | Potency (SKOV3) | Potency (Tov-21-G) | Potency (Tov112D) | activity, negative = cell killing [1, 4] -8.44% | activity, negative = cell killing [1, 5] -5.23% | Potency (astro)

Cn1cc(C2=C(c3cn(C4CCN(Cc5ccccn5)CC4)c4ccccc34)C(=O)NC2=O)c2ccccc21
inactive: Potency (CAOV3) | Potency (CASKI) | Potency (Es-2) | Potency (HeLa) | Potency (Hek293T) | Potency (JEG-3) | Potency (OV90) | Potency (PA-1) | Potency (SKOV3) | Potency (Tov-21-G) | Potency (Tov112D) | activity, negative = cell killing [1, 4] 31.3%
active: Potency ([1]; tumour line A) 2.51 µM | Potency ([1]; tumour line D) 20 µM

CN(C)[C@@H]1C(=O)C(C(N)=O)=C(O)[C@@]2(O)C(=O)C3=C(O)c4c(O)cccc4[C@@](C)(O)[C@H]3C[C@@H]12
inactive: Potency (CAOV3) | Potency (CASKI) | Potency (Es-2) | Potency (HeLa) | Potency (Hek293T) | Potency (JEG-3) | Potency (OV90) | Potency (PA-1) | Potency (SKOV3) | Potency (Tov-21-G) | Potency (Tov112D) | activity, negative = cell killing [1, 7] -16.2% | activity, negative = cell killing [1, 8] -21.5% | Potency (astro)

CCCN1CCC[C@@H]2Cc3[nH]ncc3C[C@H]21
inactive: Potency (CAOV3) | Potency (CASKI) | Potency (Es-2) | Potency (HeLa) | Potency (Hek293T) | Potency (JEG-3) | Potency (OV90) | Potency (PA-1) | Potency (SKOV3) | Potency (Tov-21-G) | Potency (Tov112D) | activity, negative = cell killing [1, 4] -3.57% | activity, negative = cell killing [1, 5] -3.31%

C=C1CC[C@@]2(O)[C@H]3Cc4ccc(O)c5c4[C@@]2(CCN3CC2CC2)[C@H]1O5
inactive: Potency (CAOV3) | Potency (CASKI) | Potency (Es-2) | Potency (HeLa) | Potency (Hek293T) | Potency (JEG-3) | Potency (OV90) | Potency (PA-1) | Potency (SKOV3) | Potency (Tov-21-G) | Potency (Tov112D) | activity, negative = cell killing [1, 4] -11% | activity, negative = cell killing [1, 5] 5.06%

O=C(NC(O)C(Cl)(Cl)Cl)NC(O)C(Cl)(Cl)Cl (stereo not given)
inactive: Potency (CAOV3) | Potency (CASKI) | Potency (Es-2) | Potency (HeLa) | Potency (Hek293T) | Potency (JEG-3) | Potency (OV90) | Potency (PA-1) | Potency (SKOV3) | Potency (Tov-21-G) | Potency (Tov112D) | activity, negative = cell killing [1, 4] -10.4% | activity, negative = cell killing [1, 5] 2.45% | activity, negative = cell killing [1, 6] -14.7% | Potency (astro)

CC1OC(C)OC(C)O1 (stereo not given)
inactive: Potency (CAOV3) | Potency (CASKI) | Potency (Es-2) | Potency (HeLa) | Potency (Hek293T) | Potency (JEG-3) | Potency (OV90) | Potency (PA-1) | Potency (SKOV3) | Potency (Tov-21-G) | Potency (Tov112D) | activity, negative = cell killing [1, 4] 0.183% and 0.957% | activity, negative = cell killing [1, 5] -11.1% and -5.15% | activity, negative = cell killing [1, 6] -20.8% and 1.27% | Potency (astro)

CC(O)(CS(=O)(=O)c1ccc(F)cc1)C(=O)Nc1ccc(C#N)c(C(F)(F)F)c1 (stereo not given)
inactive: Potency (CAOV3) | Potency (CASKI) | Potency (Es-2) | Potency (HeLa) | Potency (Hek293T) | Potency (JEG-3) | Potency (OV90) | Potency (PA-1) | Potency (SKOV3) | Potency (Tov-21-G) | Potency (Tov112D)
